Screening data from PubChem BioAssay.
DT40 TDP1 CPT: qHTS for Inhibitors of human tyrosyl-DNA phosphodiesterase 1 (TDP1): qHTS in cells in presence of CPT; chicken DT40 Tdp1-/-;hTDP1 cells + 20 nM CPT, ATP luminescence, 48 h; Potency, µM (doses to about 46.2 µM), inactives show at the highest dose activity change, negative = growth inhibition, actives largely listed as inhibitors; hit rate 12% among 420,000; further: potency means the concentration at half of the fitted maximal effect; on the % scale 0 is the no-effect control and ±100 the full control effect; nearly all actives have a fitted effect of over 55% in size
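Chicken DT40 Tdp1-/- cells complemented with human TDP1, 400 cells/well, exposed to compounds plus 20 nM camptothecin for at least 48 h at 37 C; viability read as ATP content by CellTiter-Glo luminescence.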
TGFb SMAD3 inh: qHTS for Inhibitors of TGF-b. hit rate 1.2% among 410,000. HepG2 CAGA-GFP TGF-b/SMAD3 reporter, GFP fluorescence, 18 h; TGF-beta stimulated, 500 pg/mL final. Potency, µM (doses to about 46.1 µM), for the others: top-dose activity, negative = inhibition, actives largely listed as inhibitors. AID 588855, 2011; further: potency means the concentration at half of the fitted maximal effect; on the % scale 0 is the no-effect control and ±100 the full control effect; nearly all actives have a fitted effect of over 65% in size
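Smad-responsive CAGA-GFP expression was quantified in HEPG2 cells exposed to compounds and 500 pg/mL final TGF-beta for 18 h at 37 degrees C; unstimulated wells defined full inhibition.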
TDP1 inh: qHTS Assay for Inhibitors of Tyrosyl-DNA Phosphodiesterase (TDP1). recombinant TDP1, AlphaScreen DNA substrate cleavage. Potency, µM (series often up to 130 µM), for inactives: top-dose activity change, negative = inhibition, most hits filed as inhibitors. hit rate 0.28% among 350,000; further: potency means the concentration at half of the fitted maximal effect; on the % scale 0 is the no-effect control and ±100 the full control effect; nearly all actives have a fitted effect of over 40% in size
Target sequence (Q9NUW8 whole entry, looked up): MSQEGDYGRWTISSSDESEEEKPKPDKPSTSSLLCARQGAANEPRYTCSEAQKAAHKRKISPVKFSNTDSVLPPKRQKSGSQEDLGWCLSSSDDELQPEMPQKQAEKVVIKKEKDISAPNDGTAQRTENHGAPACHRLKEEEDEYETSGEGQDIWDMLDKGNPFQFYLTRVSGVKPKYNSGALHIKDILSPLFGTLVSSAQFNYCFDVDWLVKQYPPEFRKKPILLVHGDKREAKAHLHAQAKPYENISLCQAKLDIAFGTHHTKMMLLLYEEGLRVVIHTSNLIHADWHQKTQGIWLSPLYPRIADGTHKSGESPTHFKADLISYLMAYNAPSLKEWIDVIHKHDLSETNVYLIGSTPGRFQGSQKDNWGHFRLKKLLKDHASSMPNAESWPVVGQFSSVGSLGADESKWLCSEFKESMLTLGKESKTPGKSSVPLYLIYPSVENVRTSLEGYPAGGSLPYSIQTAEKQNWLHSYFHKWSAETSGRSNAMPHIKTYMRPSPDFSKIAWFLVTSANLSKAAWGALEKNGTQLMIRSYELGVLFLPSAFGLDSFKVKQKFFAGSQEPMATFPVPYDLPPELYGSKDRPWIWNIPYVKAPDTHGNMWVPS
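Enzyme-compound mixtures sat 15 min at room temperature, followed by a 5 min reaction with 15 nM final substrate and 10 min with AlphaScreen beads. Recombinant human Tdp1 was used at 1 nM final.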
HepG2 tox: qHTS for Inhibitors of TGF-b: Cytotox Counterscreen; HepG2 CAGA-GFP viability, ATP luminescence, 18 h; Potency, µM (series often up to 46.1 µM), for inactives: top-dose activity change, negative = cytotoxicity, actives largely listed as cytotoxic; hit rate 0.76% among 410,000; further: potency means the concentration at half of the fitted maximal effect
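CellTiter-Glo luminescence gave cytotoxicity after 18 hours at 37 degrees C. The cells were HepG2 CAGA-GFP in 1% FBS DMEM, stimulated with 500 pg/mL TGF-beta after compound addition. %Activity was normalised to no-cell wells (complete cell-killing) and DMSO (no toxicity), and curves were fitted and classified.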
TDP1 cell noCPT: qHTS for Inhibitors of human tyrosyl-DNA phosphodiesterase 1 (TDP1): qHTS in cells in absence of CPT. DT40 Tdp1-/- hTDP1 cells, no CPT, ATP luminescence, 48 h. hit rate 15% among 420,000. AID 686978, 2013. Potency, µM (series often up to 46.2 µM), inactives show at the top dose activity change, negative = growth inhibition, most hits filed as inhibitors; further: potency means the concentration at half of the fitted maximal effect; on the % scale 0 is the no-effect control and ±100 the full control effect; nearly all actives have a fitted effect of over 55% in size
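Chicken DT40 Tdp1-/- cells complemented with human TDP1, screened without camptothecin (DMSO vehicle only), 400 cells/well. Compounds pin-transferred, cells incubated at 37 °C for at least 48 hr. Growth read as ATP-dependent luminescence (CellTiter-Glo, 30 min at RT).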
IL1B secr inh: qHTS for Inhibitors of Inflammasome Signaling: IL-1-beta AlphaLISA Primary Screen; activity change, % at 57.5 µM; AID 743279, 2014; THP-1 LPS/ATP IL-1B secretion, AlphaLISA, 16 h; stronger effect = lower value; hit rate 4.7% among 360,000; in the data active means activity change below about -50%; inconclusive means mostly about -30% to -49%; further: on the % scale 0 is the no-effect control and ±100 the full control effect
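THP-1 cells pretreated 1 hr with compounds (up to 57.5 uM final), then stimulated with LPS (250 ng/mL final) plus ATP (1.25 mM final); secreted IL-1B measured by AlphaLISA after 16 hr, decreased signal indicating inhibition.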
Active calls of the source: *; ? = inconclusive; / = not tested or not shown; [ ] = another dose, or the depositor's remark. Sampled rows, rich in hits. Any-hit rate of the full collection: about 18%. Unless noted, the call rests on the fitted dose curve; in most records, active means well fitted curve in the direction sought with a large enough effect; inconclusive means small, poorly fitted or top-dose-only effect, or another doubt; inactive means no such curve, though single readings can be large; an effect the other way counts as inactive or inconclusive.

SMILES | DT40 TDP1 CPT | TGFb SMAD3 inh | TDP1 inh | HepG2 tox | TDP1 cell noCPT | IL1B secr inh
COc1ccccc1NC(=O)Nc1nc(CC(=O)NCc2ccccn2)cs1 | ? | 3% | / | -8% | 26µM* | 15
CC1CCN(S(=O)(=O)c2ccc(C(=O)OC(C)C(=O)N(C)C3CCCCC3)cc2)CC1 (configuration not stated) | ? | 4% | -3% | 0% | 26µM* | 29
COc1ccc(C(=O)Nc2ccc(NC(=O)c3ccco3)cc2)cc1 | -10% | -5% | -6% | -19% | -16% | -6
C(=C\c1sc(Nc2ccccc2)n[n+]1-c1ccccc1)/c1ccccc1 | 5.2µM* | -2% | / | -84% | 8.2µM* | -98*
O=c1c2ccccc2nc(SCc2cccc(F)c2)n1-c1cccc(S(=O)(=O)N2CCCC2)c1 | 12µM* | -4% | 6% | 5% | 18µM* | 0
Clc1ccc2nc[nH]c2c1 | -18% | -21% | / | -41% | -18% | /
COc1ccc(OC)c(NC(=O)CN(c2ccc(OC)c(Cl)c2)S(C)(=O)=O)c1 | -23% | -2% | 3% | -8% | ? | 1
Cc1ccc(-c2ccnc(-n3ncc(C(=O)N4CCCCC4c4cccnc4)c3C3CC3)n2)o1 (configuration not stated) | 15%[9.04 µM] | / | / | / | -3% | /
CCC(=O)c1ccc(N2CCN(C(=O)COc3ccc(F)cc3)CC2)c(F)c1 | 21µM* | -18% | -4% | -10% | 23µM* | -8
CCN1C(=O)/C(=C2\SC(N3CCOCC3)=NC2=O)c2ccccc21 | -14% | 4% | / | 0% | -1% | 6
O=C1C(=C(O)c2ccccc2)C(=O)c2ccccc21 | ? | 113% | 5% | -13% | -14% | 5
COc1cc(N/N=C/c2ccccc2O)ncn1 | 1.6µM* | -14% | 7% | -28% | 1.5µM* | 43
CCOc1ccc(NS(=O)(=O)c2ccc(C(=O)N(C)CC(=O)Nc3ccc(OC)cc3)cc2)cc1 | 13µM* | 8% | -1% | -12% | ? | 36
C[C@@H]1CN([C@H](C)CO)C(=O)CCCn2cc(nn2)CO[C@H]1CN(C)S(=O)(=O)c1ccccc1C#N | 12% | -2% | / | -26% | -3% | -11
Cc1ccccc1-n1cnc2cc(NCc3cccs3)ccc21 | ? | -13% | 12% | -24% | 23µM* | -11
Cc1cccc(N2CCN(C(=O)C3CCC(=O)N(C4CC4)C3)CC2)c1C (configuration not stated) | 16µM* | 4% | 1% | 2% | ? | 34
COc1cc(Nc2ccn3nc(-c4ccc(F)cc4)cc3n2)cc(OC)c1OC | ? | -3% | / | -13% | ? | -68*
Cc1cc(NC(=O)CCC(=O)N(CC(=O)NC2CCCC2)c2ccc(Cl)c(Cl)c2)no1 | -17% | -13% | / | -3% | ? | 13
CC1CN(C(=O)c2ccccc2)C(=Nc2cccc(S(=O)(=O)N(C)C)c2)S1 (configuration not stated) | -21% | ? | 3% | 2% | -9% | 14
COc1ccc(-n2c(C)cc(C(=O)COC(=O)Cc3n[nH]c(=O)c4ccccc34)c2C)cc1 | 12µM* | -6% | 8% | -8% | 9.2µM* | -7
CCn1c(=NC(=O)CS(=O)(=O)c2ccccc2)sc2cccc(OC)c21 | ? | -13% | 0% | 0% | 13µM* | -59*
CCCCCCC1CCC(C(=O)NC(CCSC)C(=O)NC(C(=O)OC)C(C)C)CC1 (configuration not stated) | ? | 6% | 9% | -19% | ? | 3
C/C(=N/NC(=O)c1cc(O)c(O)c(O)c1)c1ccc([N+](=O)[O-])cc1 | ? | -26% | -1% | 0% | ? | 6
COc1ccccc1-n1c(SCC(=O)c2ccc(O)cc2O)nc2cc([N+](=O)[O-])ccc21 | -19% | ? | 8% | -8% | ? | 6
O=[N+]([O-])c1cc(Br)c(OCc2nnc(-c3ccccc3)o2)c(Br)c1 | -30% | 7% | 1% | -12% | ? | -13
SMILES | DT40 TDP1 CPT | TGFb SMAD3 inh | TDP1 inh | HepG2 tox | TDP1 cell noCPT | IL1B secr inh
COc1ccc(-n2nnnc2C2c3ccccc3C(=O)N2C2CCN(Cc3ccccc3)CC2)cc1 (configuration not stated) | ? | / | / | / | 16µM* | 2
Cc1cc(C)c2nccc(C)c2c1 | -12% | -13% | / | -3% | 3% | /
Cc1cc(C)cc(OCCn2c(C3CC(=O)N(c4ccccc4Cl)C3)nc3ccccc32)c1 (configuration not stated) | ? | ? | / | -24% | 21µM* | /
CCOC(=O)N(C)c1c(CC)nc2c(OCc3ccc(Cl)cc3Cl)cccn12 | ? | -17% | / | -10% | 23µM* | 0
Cn1nnnc1SCC(=O)NC(=O)Cc1ccccc1 | 12µM* | 0% | 2% | -28% | 6.5µM* | 41
CCOC(=O)c1cc(CC)sc1NC(=O)CSc1nc2ccccc2c(=O)n1Cc1ccco1 | ? | -13% | 3% | 8% | ? | 17
CC1=C(C(=O)OCc2ccccc2)C(c2ccccc2Br)NC(=O)N1 (configuration not stated) | -2% | ? | / | -11% | ? | -72*
CC(C)COc1ccc(C(=O)NCC2OCCc3ccccc32)cc1 (configuration not stated) | ? | -3% | 7%[12.3 µM] | -2% | 15µM* | /
CC(C)C1C(=O)N(Cc2cn(CCC3OCCCO3)nn2)CCS(=O)(=O)N1Cc1ccc(-c2ccc(Cl)c(Cl)c2)cc1 (configuration not stated) | 23µM* | ? | / | -90% | 18µM* | -80*
Cn1c(=O)n(C)c2cc(CNCc3ccc(F)cc3)ccc21 | ? | -2% | 1% | -4% | -24% | /
